# Article PMC7862700, “An all-to-all approach to the identification of sequence-specific readers for epigenetic DNA modifications on cytosine”
# What was measured:
# Experiment in all cases: DAPPL (digital affinity profiling via proximity ligation, sequencing); 10 mM Tris-HCl pH 7.5, 50 mM NaCl, 1 mM DTT, 4% glycerol, room temperature, 30 min; GST-TFs on glutathione beads, 16-mer random dsDNA library, 0.1% formaldehyde crosslink after washing; high values mean tight binding
# [1] = target: T1, FEV (Homo sapiens, UniProt Q99581 1-238); conditions: protein: recombinant; tags: N-terminal GST; dsDNA, one strand shown
# T1 sequence: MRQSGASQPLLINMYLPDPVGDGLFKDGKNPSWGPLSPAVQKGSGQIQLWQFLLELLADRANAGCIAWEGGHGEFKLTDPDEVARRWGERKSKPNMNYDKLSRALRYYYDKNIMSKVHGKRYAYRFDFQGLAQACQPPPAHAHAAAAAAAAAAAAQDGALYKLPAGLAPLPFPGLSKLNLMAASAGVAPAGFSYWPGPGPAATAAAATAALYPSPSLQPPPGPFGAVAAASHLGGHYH
# Method in brief: (§1)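 Sequencing on an Illumina NextSeq500 followed washing, crosslinking with 0.1% formaldehyde, proximity ligation (BsaI/T4 ligase, 1 h, 37 °C) and PCR amplification of pools that had been incubated for 30 min at room temperature with 200 nmole of a random double-stranded 16-mer DNA library in Tris/NaCl/DTT/glycerol buffer. Each pool held DNA-barcoded human transcription factors, expressed in yeast as GST fusions and captured on glutathione beads, plus a tag-only sample. Binding signal is a hexamer's read frequency for a factor divided by its frequency in the tag-only sample.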
# [2] = target: ETV5 (Homo sapiens, UniProt P41161 1-510); conditions: protein: recombinant; tags: N-terminal GST; dsDNA, one strand shown
# Sequence of ETV5 (P41161 whole entry): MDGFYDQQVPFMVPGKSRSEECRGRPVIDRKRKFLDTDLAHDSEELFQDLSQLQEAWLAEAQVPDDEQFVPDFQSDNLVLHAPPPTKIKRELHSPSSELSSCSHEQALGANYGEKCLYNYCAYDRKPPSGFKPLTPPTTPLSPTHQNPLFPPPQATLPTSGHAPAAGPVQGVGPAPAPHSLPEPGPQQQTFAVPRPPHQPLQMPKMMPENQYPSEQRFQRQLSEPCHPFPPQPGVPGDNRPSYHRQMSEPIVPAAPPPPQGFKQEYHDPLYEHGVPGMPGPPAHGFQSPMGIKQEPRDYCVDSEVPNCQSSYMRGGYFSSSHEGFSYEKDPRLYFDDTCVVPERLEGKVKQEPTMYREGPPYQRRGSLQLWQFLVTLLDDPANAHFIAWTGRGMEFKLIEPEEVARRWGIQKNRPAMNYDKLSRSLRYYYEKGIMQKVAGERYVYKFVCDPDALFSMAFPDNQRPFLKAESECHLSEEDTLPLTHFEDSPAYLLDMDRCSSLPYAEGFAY
# Method in brief: as §1
# [3] = target: HSF1 (Homo sapiens, UniProt Q00613 1-529); conditions: protein: recombinant; tags: N-terminal GST; chain copies: 3; dsDNA, one strand shown
# Sequence of HSF1 (Q00613 whole entry): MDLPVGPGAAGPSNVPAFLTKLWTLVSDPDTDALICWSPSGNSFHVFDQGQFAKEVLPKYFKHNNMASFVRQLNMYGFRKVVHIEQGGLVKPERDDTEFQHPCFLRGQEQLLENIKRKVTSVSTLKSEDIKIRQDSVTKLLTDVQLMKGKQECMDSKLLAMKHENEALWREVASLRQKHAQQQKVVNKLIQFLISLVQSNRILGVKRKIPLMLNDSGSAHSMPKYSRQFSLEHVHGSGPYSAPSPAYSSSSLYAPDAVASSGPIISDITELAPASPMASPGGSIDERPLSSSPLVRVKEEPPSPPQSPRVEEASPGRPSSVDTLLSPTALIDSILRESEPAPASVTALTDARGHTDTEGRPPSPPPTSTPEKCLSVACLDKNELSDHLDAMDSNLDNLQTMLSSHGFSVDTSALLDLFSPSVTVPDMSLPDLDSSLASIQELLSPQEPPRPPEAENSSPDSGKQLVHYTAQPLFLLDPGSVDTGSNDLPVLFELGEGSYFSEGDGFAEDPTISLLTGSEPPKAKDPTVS
# Method in brief: as §1
# [4] = target: T2, SPIC (Homo sapiens, UniProt Q8N5J4 1-248); conditions: protein: recombinant; tags: N-terminal GST; dsDNA, one strand shown
# T2 sequence: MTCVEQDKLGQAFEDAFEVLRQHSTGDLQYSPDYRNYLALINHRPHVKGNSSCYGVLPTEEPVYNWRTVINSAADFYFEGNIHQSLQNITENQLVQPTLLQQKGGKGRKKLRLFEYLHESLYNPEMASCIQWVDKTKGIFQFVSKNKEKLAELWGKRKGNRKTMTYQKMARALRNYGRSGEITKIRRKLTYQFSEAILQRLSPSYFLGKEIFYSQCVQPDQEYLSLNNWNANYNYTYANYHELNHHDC
# Method in brief: as §1
# [5] = target: ELF4 (Homo sapiens, UniProt Q99607 1-663); conditions: protein: recombinant; tags: N-terminal GST; dsDNA, one strand shown
# Sequence of ELF4 (Q99607 whole entry): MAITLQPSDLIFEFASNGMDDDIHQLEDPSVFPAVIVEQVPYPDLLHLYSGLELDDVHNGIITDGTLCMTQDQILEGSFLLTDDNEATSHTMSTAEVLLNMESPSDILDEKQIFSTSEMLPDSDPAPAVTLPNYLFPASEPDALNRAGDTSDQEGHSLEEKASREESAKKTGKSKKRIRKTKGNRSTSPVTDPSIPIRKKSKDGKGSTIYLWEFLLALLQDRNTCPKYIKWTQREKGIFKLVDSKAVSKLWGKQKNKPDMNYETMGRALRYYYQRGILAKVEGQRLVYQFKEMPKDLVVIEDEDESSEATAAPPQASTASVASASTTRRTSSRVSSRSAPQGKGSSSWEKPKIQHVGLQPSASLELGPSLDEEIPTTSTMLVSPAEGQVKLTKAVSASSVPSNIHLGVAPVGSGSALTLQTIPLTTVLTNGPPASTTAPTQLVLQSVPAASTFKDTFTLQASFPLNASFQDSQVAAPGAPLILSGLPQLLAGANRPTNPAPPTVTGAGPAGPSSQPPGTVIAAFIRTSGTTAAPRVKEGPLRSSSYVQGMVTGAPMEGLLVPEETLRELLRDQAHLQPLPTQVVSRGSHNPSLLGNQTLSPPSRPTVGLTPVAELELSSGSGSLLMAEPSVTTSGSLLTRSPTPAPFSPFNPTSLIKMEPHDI
# Method in brief: as §1
# [6] = target: T3, ELK4 (Homo sapiens, UniProt P28324-2 1-405); conditions: protein: recombinant; tags: N-terminal GST; dsDNA, one strand shown
# T3 sequence: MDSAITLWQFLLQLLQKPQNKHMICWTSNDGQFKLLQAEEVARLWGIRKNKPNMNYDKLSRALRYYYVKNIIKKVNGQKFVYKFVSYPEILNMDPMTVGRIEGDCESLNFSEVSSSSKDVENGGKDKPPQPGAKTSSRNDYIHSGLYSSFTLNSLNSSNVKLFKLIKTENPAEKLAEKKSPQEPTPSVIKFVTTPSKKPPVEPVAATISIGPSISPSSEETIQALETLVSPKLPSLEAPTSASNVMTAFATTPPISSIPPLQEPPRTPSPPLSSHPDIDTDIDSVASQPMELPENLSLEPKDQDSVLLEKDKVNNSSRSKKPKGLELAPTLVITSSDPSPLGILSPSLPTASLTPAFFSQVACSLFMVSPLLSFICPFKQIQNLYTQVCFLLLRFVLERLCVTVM
# Method in brief: as §1
# [7] = target: T4, ETV2 (Homo sapiens, UniProt O00321 1-342); conditions: protein: recombinant; tags: N-terminal GST; dsDNA, one strand shown
# T4 sequence: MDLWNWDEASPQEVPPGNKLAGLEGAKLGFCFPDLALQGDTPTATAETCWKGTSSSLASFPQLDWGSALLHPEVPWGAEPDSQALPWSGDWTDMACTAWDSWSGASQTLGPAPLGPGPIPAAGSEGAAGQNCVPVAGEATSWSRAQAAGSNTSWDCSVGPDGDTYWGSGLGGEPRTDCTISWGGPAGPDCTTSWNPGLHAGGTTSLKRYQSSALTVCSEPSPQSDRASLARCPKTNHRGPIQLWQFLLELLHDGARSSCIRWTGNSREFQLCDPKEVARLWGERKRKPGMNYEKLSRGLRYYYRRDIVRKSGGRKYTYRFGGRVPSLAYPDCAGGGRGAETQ
# Method in brief: as §1
# [8] = target: T5, ELF3 (Homo sapiens, UniProt P78545 1-371); conditions: protein: recombinant; tags: N-terminal GST; dsDNA, one strand shown
# T5 sequence: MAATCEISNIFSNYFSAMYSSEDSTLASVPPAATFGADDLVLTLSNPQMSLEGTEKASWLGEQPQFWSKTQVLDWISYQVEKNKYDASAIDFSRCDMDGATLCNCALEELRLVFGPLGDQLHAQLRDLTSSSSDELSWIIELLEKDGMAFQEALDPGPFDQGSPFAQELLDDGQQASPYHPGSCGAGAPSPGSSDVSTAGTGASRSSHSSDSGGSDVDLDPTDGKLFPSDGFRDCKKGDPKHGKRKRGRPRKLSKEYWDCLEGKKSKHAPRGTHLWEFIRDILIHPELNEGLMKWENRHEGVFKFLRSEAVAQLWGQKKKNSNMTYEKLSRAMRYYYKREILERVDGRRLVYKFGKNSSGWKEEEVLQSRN
# Method in brief: as §1
# [9] = target: CRX (Homo sapiens, UniProt O43186 1-299); conditions: protein: recombinant; tags: N-terminal GST; dsDNA, one strand shown
# Sequence of CRX (O43186 whole entry): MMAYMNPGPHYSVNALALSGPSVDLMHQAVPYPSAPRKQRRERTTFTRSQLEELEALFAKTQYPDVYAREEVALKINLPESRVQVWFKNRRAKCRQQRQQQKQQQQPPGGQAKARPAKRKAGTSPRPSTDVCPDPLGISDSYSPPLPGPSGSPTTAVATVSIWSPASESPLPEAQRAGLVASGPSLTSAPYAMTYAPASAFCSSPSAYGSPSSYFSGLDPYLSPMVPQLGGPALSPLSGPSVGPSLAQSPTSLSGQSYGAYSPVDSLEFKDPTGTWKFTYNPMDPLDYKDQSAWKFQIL
# Method in brief: as §1
# [10] = target: ETV1 (Homo sapiens, UniProt P50549 1-477); conditions: protein: recombinant; tags: N-terminal GST; dsDNA, one strand shown
# Sequence of ETV1 (P50549 whole entry): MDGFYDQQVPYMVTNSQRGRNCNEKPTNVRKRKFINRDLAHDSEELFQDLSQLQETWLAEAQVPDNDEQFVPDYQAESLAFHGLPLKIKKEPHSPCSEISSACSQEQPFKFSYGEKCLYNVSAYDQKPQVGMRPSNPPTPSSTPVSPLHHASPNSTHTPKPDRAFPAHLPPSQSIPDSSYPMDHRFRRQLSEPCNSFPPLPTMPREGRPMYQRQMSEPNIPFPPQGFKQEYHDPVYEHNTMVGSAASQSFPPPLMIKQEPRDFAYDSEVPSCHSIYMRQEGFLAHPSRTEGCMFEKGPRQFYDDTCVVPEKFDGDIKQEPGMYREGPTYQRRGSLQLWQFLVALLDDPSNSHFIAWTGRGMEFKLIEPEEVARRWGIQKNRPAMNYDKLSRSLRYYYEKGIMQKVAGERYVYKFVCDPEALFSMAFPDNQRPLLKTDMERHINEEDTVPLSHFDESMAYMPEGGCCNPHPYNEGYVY
# Method in brief: as §1
sequence,measurement,setting,value
AAACTC,binding signal,[1],"1.18 fold enrichment (6-mer frequency, TF over GST control)"
same,binding signal,[2],"1.22 fold enrichment (6-mer frequency, TF over GST control)"
same,binding signal,[3],"1.18 fold enrichment (6-mer frequency, TF over GST control)"
same,binding signal,[4],"1.26 fold enrichment (6-mer frequency, TF over GST control)"
same,binding signal,[5],"1.22 fold enrichment (6-mer frequency, TF over GST control)"
same,binding signal,[6],"1.04 fold enrichment (6-mer frequency, TF over GST control)"
same,binding signal,[7],"1.3 fold enrichment (6-mer frequency, TF over GST control)"
same,binding signal,[8],"1.25 fold enrichment (6-mer frequency, TF over GST control)"
same,binding signal,[9],"1.18 fold enrichment (6-mer frequency, TF over GST control)"
same,binding signal,[10],"1.22 fold enrichment (6-mer frequency, TF over GST control)"
